Results as given in the supplement of paper PMC10849652.
Targets with a hit are over-represented here; the source holds about 7,900 in all. About 0.6% of all pairs of compound and target were hits. A number with no mark means an inactive call.

What was measured:
Assay in all cases: log2 fold change, soluble protein after heating vs DMSO (PISA); higher = thermal stabilisation; K562 cells, 10 uM, 30 min; active = over 0.2 and 3.5 SD of the protein, either way, in both replicates (recomputed)
[1] = compound: NC(=O)Nc1cc(-c2cccc(F)c2)sc1C(=O)N[C@H]1CCCNC1
Method in brief: (§1)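 Soluble protein was defined as the supernatant after 21,000xg for 90 min. It came from K562 cells at 2×10^6 cells/mL given 10 μM compound for 30 min, heated in aliquots for 3 min across 48°C-58°C, pooled, and extracted in PBS with 0.5% NP-40 at 4°C, and was quantified by TMTpro 16plex LC-MS/MS with equalised channel sums. Thermal stability against control samples, from duplicates, is reported as log2 fold change.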

[2] = compound: NC(=O)c1cnc(N[C@@H]2CCCC[C@@H]2N)nc1Nc1cccc(-n2nccn2)c1
Method in brief: as §1

[3] = compound: NC1(c2ccc(-c3nc4ccn5c(=O)[nH]nc5c4cc3-c3ccccc3)cc2)CCC1
Method in brief: as §1

[4] = compound: NCC(=O)Nc1ccc(-n2nc(C(F)(F)F)cc2-c2ccc3c(ccc4ccccc43)c2)cc1
Method in brief: as §1

entinostat = compound: Nc1ccccc1NC(=O)c1ccc(CNC(=O)OCc2cccnc2)cc1 [entinostat]
Method in brief: as §1

vorinostat = compound: O=C(CCCCCCC(=O)Nc1ccccc1)NO [vorinostat]
Method in brief: as §1

citarinostat = compound: O=C(CCCCCCNC(=O)c1cnc(N(c2ccccc2)c2ccccc2Cl)nc1)NO [citarinostat]
Method in brief: as §1

silmitasertib = compound: O=C(O)c1ccc2c(c1)nc(Nc1cccc(Cl)c1)c1ccncc12 [silmitasertib]
Method in brief: as §1

[5] = compound: O=C1NC(=O)C(c2cnc3ccccn23)=C1c1cn2c3c(cc(F)cc13)CN(C(=O)N1CCCCC1)CC2
Method in brief: as §1

[6] = compound: c1cc(OCCN2CCCCC2)cc(-c2n[nH]c3ccc(-c4nnc[nH]4)cc23)c1
Method in brief: as §1

Sequence of UniProt Q15121 (Q15121 whole entry, looked up): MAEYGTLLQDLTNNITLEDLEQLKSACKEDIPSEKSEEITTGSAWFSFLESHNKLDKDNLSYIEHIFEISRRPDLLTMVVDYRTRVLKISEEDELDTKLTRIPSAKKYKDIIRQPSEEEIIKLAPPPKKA
Sequence of UniProt Q86TB9 (Q86TB9 whole entry, looked up): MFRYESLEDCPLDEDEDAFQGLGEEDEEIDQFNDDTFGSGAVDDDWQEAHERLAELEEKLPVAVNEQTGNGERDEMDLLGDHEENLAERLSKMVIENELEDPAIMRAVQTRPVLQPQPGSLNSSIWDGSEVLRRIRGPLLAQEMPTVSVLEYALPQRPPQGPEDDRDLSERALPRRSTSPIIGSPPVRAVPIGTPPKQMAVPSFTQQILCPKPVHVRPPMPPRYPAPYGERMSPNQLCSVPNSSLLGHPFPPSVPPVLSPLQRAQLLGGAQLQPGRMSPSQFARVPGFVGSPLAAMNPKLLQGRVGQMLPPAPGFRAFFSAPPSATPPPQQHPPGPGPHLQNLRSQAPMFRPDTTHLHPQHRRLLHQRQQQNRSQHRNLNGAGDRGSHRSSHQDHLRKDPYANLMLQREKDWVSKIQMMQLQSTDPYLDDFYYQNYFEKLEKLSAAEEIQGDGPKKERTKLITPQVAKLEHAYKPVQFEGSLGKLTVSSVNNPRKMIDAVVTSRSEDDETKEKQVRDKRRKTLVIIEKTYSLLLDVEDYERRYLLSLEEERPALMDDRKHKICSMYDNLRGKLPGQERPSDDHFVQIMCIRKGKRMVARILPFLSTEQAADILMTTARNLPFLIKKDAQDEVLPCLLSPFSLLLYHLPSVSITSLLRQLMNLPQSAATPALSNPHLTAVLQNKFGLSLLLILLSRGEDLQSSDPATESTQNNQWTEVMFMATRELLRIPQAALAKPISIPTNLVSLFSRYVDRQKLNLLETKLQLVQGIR
Sequence of UniProt Q8TBX8 (Q8TBX8 whole entry, looked up): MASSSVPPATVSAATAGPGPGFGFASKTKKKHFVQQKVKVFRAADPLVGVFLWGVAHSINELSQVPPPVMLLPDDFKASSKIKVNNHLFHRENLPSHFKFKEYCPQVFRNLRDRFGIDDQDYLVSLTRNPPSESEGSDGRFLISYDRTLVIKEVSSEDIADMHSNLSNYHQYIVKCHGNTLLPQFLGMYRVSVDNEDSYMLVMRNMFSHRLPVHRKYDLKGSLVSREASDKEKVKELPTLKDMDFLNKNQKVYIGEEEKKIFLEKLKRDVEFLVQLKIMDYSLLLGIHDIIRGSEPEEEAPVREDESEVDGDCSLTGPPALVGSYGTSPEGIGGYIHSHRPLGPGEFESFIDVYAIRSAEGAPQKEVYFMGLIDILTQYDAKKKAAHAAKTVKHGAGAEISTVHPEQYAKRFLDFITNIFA
Sequence of UniProt P35998 (P35998 whole entry, looked up): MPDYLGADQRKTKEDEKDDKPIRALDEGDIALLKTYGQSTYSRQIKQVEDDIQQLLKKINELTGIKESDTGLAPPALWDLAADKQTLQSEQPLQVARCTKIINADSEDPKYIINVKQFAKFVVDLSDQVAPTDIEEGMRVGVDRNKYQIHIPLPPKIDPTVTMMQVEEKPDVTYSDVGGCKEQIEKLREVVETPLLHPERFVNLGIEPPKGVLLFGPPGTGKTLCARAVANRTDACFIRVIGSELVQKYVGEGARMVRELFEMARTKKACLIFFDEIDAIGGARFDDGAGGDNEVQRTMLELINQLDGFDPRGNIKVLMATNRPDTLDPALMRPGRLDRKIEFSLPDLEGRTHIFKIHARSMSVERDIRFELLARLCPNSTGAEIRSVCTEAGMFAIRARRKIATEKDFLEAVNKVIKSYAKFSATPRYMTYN
Sequence of UniProt Q14181 (Q14181 whole entry, looked up): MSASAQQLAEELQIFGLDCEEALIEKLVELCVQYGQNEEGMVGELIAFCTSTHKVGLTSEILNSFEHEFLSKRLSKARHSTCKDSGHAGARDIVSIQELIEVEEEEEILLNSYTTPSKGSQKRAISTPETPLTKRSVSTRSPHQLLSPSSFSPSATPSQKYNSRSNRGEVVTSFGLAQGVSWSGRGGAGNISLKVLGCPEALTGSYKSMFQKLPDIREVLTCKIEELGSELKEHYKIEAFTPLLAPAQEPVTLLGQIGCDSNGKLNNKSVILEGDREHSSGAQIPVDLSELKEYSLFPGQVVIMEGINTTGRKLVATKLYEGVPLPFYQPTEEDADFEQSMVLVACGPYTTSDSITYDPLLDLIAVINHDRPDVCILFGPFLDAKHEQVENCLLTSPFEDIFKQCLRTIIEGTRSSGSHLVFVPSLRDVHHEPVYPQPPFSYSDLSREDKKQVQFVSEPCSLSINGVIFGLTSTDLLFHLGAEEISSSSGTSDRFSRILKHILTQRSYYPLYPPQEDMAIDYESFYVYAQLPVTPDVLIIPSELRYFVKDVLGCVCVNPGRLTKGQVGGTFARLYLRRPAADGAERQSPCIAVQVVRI
Sequence of UniProt Q9Y5Y5 (Q9Y5Y5 whole entry, looked up): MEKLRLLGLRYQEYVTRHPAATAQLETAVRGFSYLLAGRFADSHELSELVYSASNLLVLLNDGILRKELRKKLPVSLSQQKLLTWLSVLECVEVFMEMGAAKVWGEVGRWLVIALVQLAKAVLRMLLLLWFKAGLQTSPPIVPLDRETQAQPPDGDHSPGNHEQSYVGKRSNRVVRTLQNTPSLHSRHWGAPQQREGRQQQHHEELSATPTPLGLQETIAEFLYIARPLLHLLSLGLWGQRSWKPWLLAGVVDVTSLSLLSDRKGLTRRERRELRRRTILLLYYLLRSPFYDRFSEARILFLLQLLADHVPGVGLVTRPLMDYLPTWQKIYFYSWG
Sequence of UniProt Q13362 (Q13362 whole entry, looked up): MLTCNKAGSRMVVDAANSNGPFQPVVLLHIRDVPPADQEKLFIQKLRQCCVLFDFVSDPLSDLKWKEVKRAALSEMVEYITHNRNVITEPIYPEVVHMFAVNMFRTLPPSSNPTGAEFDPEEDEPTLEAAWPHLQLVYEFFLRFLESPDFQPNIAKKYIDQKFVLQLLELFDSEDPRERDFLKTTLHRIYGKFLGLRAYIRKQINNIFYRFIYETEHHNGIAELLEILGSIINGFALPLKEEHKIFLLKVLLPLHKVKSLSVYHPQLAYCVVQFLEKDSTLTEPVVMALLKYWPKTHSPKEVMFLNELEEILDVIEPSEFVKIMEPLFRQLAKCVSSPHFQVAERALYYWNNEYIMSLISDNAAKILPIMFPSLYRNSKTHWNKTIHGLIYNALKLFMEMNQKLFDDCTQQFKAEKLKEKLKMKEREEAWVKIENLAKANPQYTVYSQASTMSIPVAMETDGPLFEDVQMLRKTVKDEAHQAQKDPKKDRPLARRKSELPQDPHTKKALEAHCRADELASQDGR
Sequence of UniProt Q8N5Y8 (Q8N5Y8 whole entry, looked up): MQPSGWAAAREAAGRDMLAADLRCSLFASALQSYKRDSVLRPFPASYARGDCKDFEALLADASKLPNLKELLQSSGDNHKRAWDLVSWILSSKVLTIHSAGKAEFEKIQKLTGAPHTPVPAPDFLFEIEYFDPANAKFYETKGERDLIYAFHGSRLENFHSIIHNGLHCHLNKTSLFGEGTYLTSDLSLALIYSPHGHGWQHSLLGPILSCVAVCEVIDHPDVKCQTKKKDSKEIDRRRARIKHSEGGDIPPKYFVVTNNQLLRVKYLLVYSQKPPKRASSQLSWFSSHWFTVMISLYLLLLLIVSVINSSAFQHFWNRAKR
Sequence of UniProt Q6L8Q7 (Q6L8Q7 whole entry, looked up): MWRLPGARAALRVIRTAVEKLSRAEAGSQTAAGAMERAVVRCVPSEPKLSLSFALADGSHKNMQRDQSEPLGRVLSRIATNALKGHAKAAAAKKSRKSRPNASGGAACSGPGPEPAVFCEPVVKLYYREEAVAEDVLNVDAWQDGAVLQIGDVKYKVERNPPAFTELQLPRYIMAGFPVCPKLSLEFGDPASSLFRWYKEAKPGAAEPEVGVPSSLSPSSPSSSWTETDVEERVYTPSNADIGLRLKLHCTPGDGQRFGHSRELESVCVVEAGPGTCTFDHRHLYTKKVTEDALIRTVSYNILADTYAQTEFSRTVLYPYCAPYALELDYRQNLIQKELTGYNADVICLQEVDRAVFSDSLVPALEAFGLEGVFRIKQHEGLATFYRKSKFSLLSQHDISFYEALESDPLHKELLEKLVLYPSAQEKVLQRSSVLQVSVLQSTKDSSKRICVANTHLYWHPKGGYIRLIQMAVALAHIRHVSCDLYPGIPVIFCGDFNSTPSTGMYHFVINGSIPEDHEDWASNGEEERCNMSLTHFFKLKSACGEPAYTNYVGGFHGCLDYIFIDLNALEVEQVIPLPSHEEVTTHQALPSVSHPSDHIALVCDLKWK
Sequence of UniProt Q04759 (Q04759 whole entry, looked up): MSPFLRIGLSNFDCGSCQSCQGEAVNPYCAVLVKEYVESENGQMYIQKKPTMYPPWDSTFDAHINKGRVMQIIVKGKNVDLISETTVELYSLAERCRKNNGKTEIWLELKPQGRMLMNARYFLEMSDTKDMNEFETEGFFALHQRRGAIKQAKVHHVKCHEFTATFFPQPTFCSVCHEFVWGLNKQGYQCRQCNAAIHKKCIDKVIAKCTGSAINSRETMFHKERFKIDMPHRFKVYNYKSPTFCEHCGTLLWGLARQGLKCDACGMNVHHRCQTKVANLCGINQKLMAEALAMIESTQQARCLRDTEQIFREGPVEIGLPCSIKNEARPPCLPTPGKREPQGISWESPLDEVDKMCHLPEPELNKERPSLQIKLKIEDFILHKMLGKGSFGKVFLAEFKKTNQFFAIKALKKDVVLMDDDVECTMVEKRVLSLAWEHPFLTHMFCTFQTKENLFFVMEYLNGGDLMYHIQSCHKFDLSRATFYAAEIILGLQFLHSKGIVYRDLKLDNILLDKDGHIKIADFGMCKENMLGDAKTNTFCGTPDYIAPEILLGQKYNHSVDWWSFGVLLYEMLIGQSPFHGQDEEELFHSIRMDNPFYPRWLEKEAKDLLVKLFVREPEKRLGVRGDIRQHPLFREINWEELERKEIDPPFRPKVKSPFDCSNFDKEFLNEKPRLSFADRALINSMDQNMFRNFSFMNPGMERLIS

Target	log2 fold change [1]	log2 fold change [2]	log2 fold change [3]	log2 fold change [4]	log2 fold change (entinostat)	log2 fold change (vorinostat)	log2 fold change (citarinostat)	log2 fold change (silmitasertib)	log2 fold change [5]	log2 fold change [6]
PARP16 isoform 3 (UniProt Q8N5Y8)	0.116	0.077	0.239	-0.036	0.053	0.117	0.006	-0.197	-0.022	-0.065
PCTP (UniProt Q9UKL6)	-0.078	-0.07	-0.023	-0.092	0.065	-0.051	0.003	0.043	-0.061	0.363
PDE12 (UniProt Q6L8Q7)	-0.036	0.07	-0.069	-0.008	0.017	-0.003	0.044	-0.014	-0.089	0.047
POLR2G (UniProt P62487)	0.061	0.153	-0.008	0.003	-0.034	-0.148	-0.009	0.004	0.009	-0.037
PRKCQ (UniProt Q04759)	-0.337 (active)	-0.135	-0.198	-0.052	0.002	0.035	0.001	0.002	-0.021	-0.187
PSMC2 (UniProt P35998)	0.014	-0.013	0.026	0.091	-0.025	-0.018	-0.04	-0.015	0.087	-0.086
POLA2 (UniProt Q14181)	-0.102	-0.115	-0.129	-0.133	-0.014	0.072	0.054	0.058	-0.054	-0.026
PEX16 isoform 2 (UniProt Q9Y5Y5)	0.061	-0.052	-0.171	-0.031	0.022	0.115	0.081	-0.025	0.033	-0.051
PCGF2 (UniProt P35227)	-0.164	-0.125	-0.048	-0.025	0.114	-0.059	0.134	0.051	-0.069	-0.022
PTGFRN (UniProt Q9P2B2)	-0.115	0.083	0.013	0.014	-0.071	-0.055	0.021	-0.006	-0.007	-0.104
PPP1R14A (UniProt Q96A00)	-0.051	0.101	0.02	0.029	0	0.105	0	-0.089	-0.014	0.018
PIP4K2C (UniProt Q8TBX8)	0.016	0.192	-0.125	0.293	-0.027	-0.071	-0.036	0.497	0.12	0.036
POLR2D (UniProt O15514)	0.04	0.145	-0.016	0.022	-0.026	-0.133	-0.078	0.049	-0.015	-0.06
PEA15 isoform 2 (UniProt Q15121)	0.021	-0.118	-0.103	0.016	0.075	-0.009	0.049	0.045	-0.067	-0.209
POLD1 (UniProt P28340)	-0.01	-0.027	-0.095	-0.007	0.005	-0.098	0.117	0.03	-0.122	-0.011
PHAX (UniProt Q9H814)	0.008	-0.084	-0.003	0.013	-0.022	-0.006	0.041	0.092	0.046	-0.029
PIP4P2 (UniProt Q8N4L2)	0.02	-0.152	-0.373 (active)	-0.024	0.007	0.042	-0.02	0.074	0.082	0.051
PPP1R12A (UniProt O14974)	-0.428 (active)	-0.358	-0.137	-0.012	0.041	0.017	0.078	0.051	-0.01	-0.369
PPP2R5C isoform 4 (UniProt Q13362)	-0.035	0.079	-0.064	-0.065	0.012	-0.033	0.055	-0.015	-0.022	0.058
PFAS (UniProt O15067)	0.06	-0.075	-0.012	-0.054	0.134	0.042	0.049	-0.119	-0.052	0.142
PRKAG1 isoform 3 (UniProt P54619)	-0.105	-0.033	-0.069	-0.045	0.017	0.071	0.04	0.016	-0.042	-0.091
PIGT (UniProt Q969N2)	-0.01	-0.002	-0.077	-0.002	0.018	0.05	0.04	0	-0.01	-0.089
PSMD6 (UniProt Q15008)	-0.028	0.037	-0.024	0.082	-0.045	-0.001	-0.017	0.011	0.039	-0.063
PATL1 (UniProt Q86TB9)	0.054	-0.213	-0.047	-0.025	0.052	0.106	0.02	0.04	0.069	-0.093
PSMD8 (UniProt P48556)	-0.035	0.042	-0.07	0.009	-0.009	0.016	-0.015	0.007	0.019	-0.101
PRKCG (UniProt P05129)	-0.064	-0.043	-0.086	0.068	0.117	0.109	0.193	0.062	-0.229	0.082
RAB11FIP1 (UniProt Q6WKZ4)	0.019	-0.121	-0.086	-0.009	0.041	0.091	0.065	0.016	0	-0.07
PIK3CB (UniProt P42338)	-0.057	-0.106	-0.008	-0.102	0.014	0.001	0.003	-0.053	-0.039	-0.049
PSMB6 (UniProt P28072)	0.024	0.006	0.046	0.044	-0.054	-0.093	-0.046	-0.004	0.044	-0.034
